Screening data as filed in PubChem BioAssay.
TDP1 inh = inhibitors of human tyrosyl-DNA phosphodiesterase TDP1. Q9NUW8. recombinant TDP1, AlphaScreen DNA substrate cleavage. Potency, µM (top dose mostly 130 µM), inactives show top-dose activity change, negative = inhibition, actives largely listed as inhibitors. 350,000 tested, 0.28% active. AID 485290; also: potency is read from the fitted curve at half-maximal effect; % is scaled to controls: 0 for no effect and ±100 for the full control effect; nearly all actives have a fitted effect of over 40% in size
Target sequence (Q9NUW8 whole entry, looked up): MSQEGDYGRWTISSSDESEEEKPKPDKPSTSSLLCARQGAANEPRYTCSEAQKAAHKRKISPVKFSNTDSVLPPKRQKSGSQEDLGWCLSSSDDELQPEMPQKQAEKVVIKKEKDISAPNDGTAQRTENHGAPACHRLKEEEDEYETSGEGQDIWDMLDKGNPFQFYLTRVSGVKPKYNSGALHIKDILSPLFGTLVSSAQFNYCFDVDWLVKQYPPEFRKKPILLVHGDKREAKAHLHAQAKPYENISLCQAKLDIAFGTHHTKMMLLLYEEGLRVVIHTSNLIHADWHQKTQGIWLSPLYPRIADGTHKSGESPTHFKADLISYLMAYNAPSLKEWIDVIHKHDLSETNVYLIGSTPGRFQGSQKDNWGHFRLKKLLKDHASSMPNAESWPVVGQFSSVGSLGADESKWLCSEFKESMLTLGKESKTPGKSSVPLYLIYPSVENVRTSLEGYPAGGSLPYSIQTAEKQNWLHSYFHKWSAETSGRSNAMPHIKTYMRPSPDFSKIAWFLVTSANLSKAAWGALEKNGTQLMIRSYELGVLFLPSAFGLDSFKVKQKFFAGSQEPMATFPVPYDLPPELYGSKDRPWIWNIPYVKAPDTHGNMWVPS
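Tdp1 1 nM final; 15 min RT w/ cpd; substrate 15 nM, 5 min; beads 10 ug/ml, 10 min; AlphaScreen read. Neg ctrl: no enzyme.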
Tb PGK inh = T. brucei PGK inhibition; PGK/GAPDH coupled, Kinase-Glo luminescence, 60 min; AID 602233; 380,000 tested, 0.043% active; Potency, µM (titrated, usually from 57.5 µM), inactives show at the top dose activity change, negative = inhibition, usual class: inhibitors; also: potency is read from the fitted curve at half-maximal effect; % is scaled to controls: 0 for no effect and ±100 for the full control effect; nearly all actives have a fitted effect of over 60% in size
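Recombinant glycosomal PGK reaction used 1,3-bisphosphoglycerate generated in-well by GAPDH (100nM final) in 100mM TEA pH 7.6, 5mM MgCl2, 0.01% Tween-20. After 60 minutes at room temperature, ATP was read by Kinase-Glo Plus luminescence end-point.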
Tb PFK block = blocks T. brucei phosphofructokinase | AID 485367 | T. brucei PFK, ADP-Glo luminescence | O15648 | 330,000 tested, 0.17% active | Potency, µM (titrated, usually from 57.5 µM), for the others: at the highest dose activity, negative = inhibition, usual class: inhibitors;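 also: potency is read from the fitted curve at half-maximal effect; 0% = uninhibited 1x PFK enzyme wells and -100% = no-enzyme wells; nearly all actives have a fitted effect of over 60% in size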
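1.25 nM PFK with 0.5 mM F6P and 0.1 mM ATP in 0.1 M TEA pH 8.0, 5 mM MgCl2, incubated 45 min at room temperature; ADP measured by ADP-Glo luminescence; compounds titrated up to 57 uM.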
FEN1 inh-1 = human FEN1 inhibition | Potency, µM (top dose mostly 114 µM), inactives show at the top dose activity change, negative = inhibition, usual class: inhibitors | Recombinant FEN1 flap cleavage, fluorescence, 15 min | P39748 | 390,000 tested, 0.35% active; also: potency is read from the fitted curve at half-maximal effect; % is scaled to controls: 0 for no effect and ±100 for the full control effect; nearly all actives have a fitted effect of over 65% in size
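Read-out was taken twice, immediately and after 15 min, following addition of 50 nM substrate to 10 nM FEN1 that had sat with test compound for 15 min at room temperature. Curves came from a four-parameter Hill model.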
WRN helicase inh = inhibitors of human WRN helicase; 360,000 tested, 0.46% active; Potency, µM (series often up to 114 µM), for inactives: top-dose activity change, negative = inhibition, actives largely listed as inhibitors; Q14191; WRN helicase unwinding, fluorescent forked duplex, kinetic; also: potency is read from the fitted curve at half-maximal effect; % is scaled to controls: 0 for no effect and ±100 for the full control effect; nearly all actives have a fitted effect of over 55% in size
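Enzyme (20 nM final) and test compound sit together 15 min at room temperature before substrate addition. Substrate is a single-forked duplex oligonucleotide (100 nM) labelled with fluorophore and quencher, with 2 mM ATP; helicase unwinding raises red fluorescence, read kinetically.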
PI5P4K alpha inh = blocks human PI5P4K alpha kinase activity; 330,000 tested, 1.2% active; P48426; PI5P4Kalpha enzyme, ADP-Glo luminescence, 60 min; hits give low values; max response, %; active = max response of -50% or lower; inconclusive = between -30% and -50%; inactive = -30% or higher; also: value at the top dose of about 77 µM; % is scaled to controls: 0 for no effect and ±100 for the full control effect
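Quantitative HTS of the MLSMR library against PI5P4Kalpha with substrate. ATP added last at 5 microM final; room temperature, 60 minutes. Remaining ATP depleted, ADP converted and read as luminescence.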
FEN1 inh-2 = FEN1 inhibition, cherry-pick retest; shares compounds with FEN1 inh-1; FEN1 flap cleavage, TAMRA/BHQ2 fluorogenic DNA substrate; Potency, µM, usual class: inhibitors; 880 tested, 79% active; also: potency is read from the fitted curve at half-maximal effect; nearly all actives have a fitted effect of over 60% in size
The depositor's hits bear a star; [ ] = dose if it differs, or a comment. Most compounds without a hit are left out; they make up all but 1.5% or so of the library. Unless noted, calls follow the shape of the dose curve; as a rule, active = well fitted curve in the direction sought with a large enough effect; inconclusive = small, poorly fitted or top-dose-only effect, or another doubt; inactive = no such curve, though single readings can be large; an effect the other way counts as inactive or inconclusive.

For Cc1cc(/C=C2\C(=N)N3N=C(c4ccco4)SC3=NC2=O)c(C)n1Cc1ccccc1 the results were TDP1 inh 8%, Tb PGK inh -4%, Tb PFK block -4%, FEN1 inh-1 inconclusive, WRN helicase inh inconclusive, PI5P4K alpha inh -62* and FEN1 inh-2 inconclusive.
O=C1C=CC(=O)c2c(O)c(N3CCN(CCO)CC3)c(Cl)c(O)c21 was read as Tb PGK inh inconclusive, FEN1 inh-1 inconclusive, WRN helicase inh 32µM*, PI5P4K alpha inh inconclusive and FEN1 inh-2 76*.
Cc1cc2nc(N=C(N)N)nc(C)c2cc1C was read as TDP1 inh 4%, Tb PFK block 8%, FEN1 inh-1 18µM*, WRN helicase inh 77%, PI5P4K alpha inh -3 and FEN1 inh-2 67*.
COc1ccc2c(C)c(CC(=O)N3CCN(C(=O)C4COc5ccccc5O4)CC3)c(=O)oc2c1C (centres undefined) was read as TDP1 inh 5%, Tb PGK inh -3%, Tb PFK block 1%, FEN1 inh-1 -4%, WRN helicase inh 3% and PI5P4K alpha inh -11.
COCCn1c(NC(=S)NC(=O)C23CC4CC(CC(C4)C2)C3)cc(=O)[nH]c1=O was read as Tb PGK inh -7%, Tb PFK block 1%, FEN1 inh-1 8%, WRN helicase inh 4% and PI5P4K alpha inh inconclusive.
`C#CCOCCOCCOCCNc1nc(N2CCN(C(=O)Cn3cc(CCCCN)nn3)CC2)nc(N2CCN(C(=O)[C@H](C)n3cc(CCCN=C(N)N)nn3)CC2)n1` gave TDP1 inh -7% and Tb PFK block -19%.
Screening Cc1cccc(C)c1NC(=O)COC(=O)c1ccc([N+](=O)[O-])o1 returned TDP1 inh 8%, Tb PGK inh inactive, Tb PFK block -5%, FEN1 inh-1 inconclusive, WRN helicase inh -5%[11.6 µM], PI5P4K alpha inh 1 and FEN1 inh-2 13*.
For CNc1ccc2c3c(cccc13)C(=O)N(C)C2=O the results were Tb PGK inh -10%, Tb PFK block -6%, FEN1 inh-1 inconclusive, WRN helicase inh inconclusive, PI5P4K alpha inh 3 and FEN1 inh-2 inconclusive.
NS(=O)(=O)c1ccc(N=Nc2c(O)c(C(=O)O)cc3ccccc23)cc1 was read as TDP1 inh 3%, Tb PGK inh -8%, Tb PFK block 17%, FEN1 inh-1 inconclusive, WRN helicase inh -9%[11.6 µM], PI5P4K alpha inh -95* and FEN1 inh-2 inconclusive.
Screening COc1cc(/C=C2\SC(=O)N(CC(=O)Nc3ccc(C)cc3)C2=O)cc(Cl)c1OCC(=O)O returned Tb PGK inh inconclusive, Tb PFK block -21%, FEN1 inh-1 inconclusive, WRN helicase inh 50µM*, PI5P4K alpha inh -17 and FEN1 inh-2 67*.
Screening COC(=O)c1ccccc1-c1c2ccc(=N)cc-2oc2cc(N)ccc12 returned TDP1 inh 8%, Tb PGK inh -11%, Tb PFK block -5%, FEN1 inh-1 28µM*, WRN helicase inh 4.7µM*, PI5P4K alpha inh -8 and FEN1 inh-2 67*.
Cc1cc(NC(=O)COC(=O)c2ccccc2OCCOc2ccccc2)ccc1Br was read as FEN1 inh-1 4%.
`COc1ccc(/C=C/C(=O)OCC(=O)Nc2cc(S(=O)(=O)N(C)C)ccc2Cl)cc1` gave TDP1 inh 0%, Tb PGK inh 6%, Tb PFK block 0%, FEN1 inh-1 17%, WRN helicase inh -5% and PI5P4K alpha inh 1.
For CCN(CC)CCN1C(=O)c2cccc3cc(N)cc(c23)C1=O the results were TDP1 inh -3%, Tb PGK inh 0%, Tb PFK block 6%, FEN1 inh-1 50µM*, WRN helicase inh 13%[11.6 µM], PI5P4K alpha inh 2 and FEN1 inh-2 inconclusive.
Screening COC(=O)N[C@H](c1ccccc1)C(C(C)=O)C(=O)OC (some centres undefined) returned TDP1 inh 8%.
Screening COc1ccc2c(c1OC)C(=O)OC2N1C(=O)CC[C@H]1C(=O)NCC1CCCO1 (some centres undefined) returned Tb PGK inh 2%, Tb PFK block 0%, FEN1 inh-1 -8%, WRN helicase inh 2% and PI5P4K alpha inh -1.
Screening Cc1ccc(C(=O)NCC(=O)OCC(=O)c2cccc3ccccc23)cc1 returned TDP1 inh 0% and FEN1 inh-1 -6%.
For Cc1cc(=O)[nH]c(N/N=C/c2ccccc2Cl)n1 the results were Tb PFK block 2%, FEN1 inh-1 -4%, WRN helicase inh -6% and PI5P4K alpha inh -1.
For C/C(=N\NC(=O)Cc1csc(N2CCOCC2)n1)c1ccccc1 the results were TDP1 inh 2%, Tb PGK inh -4%, Tb PFK block -3%, FEN1 inh-1 -14%, WRN helicase inh 1% and PI5P4K alpha inh 12.
`Cc1ccsc1/C=N/NC(=O)C(N)=O` gave TDP1 inh 1%, Tb PGK inh 0%, Tb PFK block 2%, FEN1 inh-1 16µM*, WRN helicase inh 7%, PI5P4K alpha inh -4 and FEN1 inh-2 inconclusive.
Screening Cc1c(Cl)cccc1NS(=O)(=O)c1cc2c(cc1Cl)CCC(=O)N2 returned TDP1 inh 1%.
`Cc1ccnc(SCC(=O)Nc2oc(-c3ccccc3)c(-c3ccccc3)c2C#N)n1` gave TDP1 inh 3%, Tb PGK inh 1%, Tb PFK block -2%, FEN1 inh-1 0%, WRN helicase inh -18% and PI5P4K alpha inh 6.
CCCN1CNc2c(c(=O)[nH]c(=S)n2CCc2cc(OC)cc(OC)c2)C1 was read as TDP1 inh -8% and FEN1 inh-1 0%.
Screening CC(N=Cc1cc([N+](=O)[O-])ccc1O)c1ccccc1 (centres undefined) returned TDP1 inh 3%, Tb PGK inh -2%, Tb PFK block inconclusive, FEN1 inh-1 -6%, WRN helicase inh -12% and PI5P4K alpha inh inconclusive.
Screening Cc1ccc(C(=O)OCc2nc3ccsc3c(=O)[nH]2)o1 returned Tb PGK inh -10%, Tb PFK block 0%, FEN1 inh-1 4%, WRN helicase inh -27% and PI5P4K alpha inh 1.
For O=c1c2ccccc2n(Cc2ccccc2F)c(=O)n1-c1cccc(F)c1 the results were TDP1 inh 4%, Tb PGK inh -7% and FEN1 inh-1 5%.
Screening Cc1cc2c(=Cc3ccc(N(C)C)cc3)c3ccccc3n2[n+]1C returned Tb PGK inh -13%, FEN1 inh-1 14µM*, WRN helicase inh 35µM*, PI5P4K alpha inh -21 and FEN1 inh-2 27*.
